In the supplement of paper PMC8728848:
This is one part of a sample in which the strongest signals are shown more often than they occur.

Assays:
Test in all cases: glycan array binding signal (z-score within array); higher = stronger binding
Conditions in all cases: glycan notation: IUPAC condensed, linker removed
Gal6S(b1-4)Glc6S = target: Gal6S(b1-4)Glc6S
Outline: (§1)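 The binding signal is a Z-score computed within each array. Data were drawn from 3228 arrays in the Consortium for Functional Glycomics database, restricted to those with a known protein sequence. Scores were averaged over arrays of the same protein sequence at different concentrations or buffers, and over linkers, and negative values can be taken as non-binding.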

[1] = target: GalNAc(b1-4)GlcNAc(b1-2)Man
Outline: as §1

GalNAc(b1-4)GlcNAc6S = target: GalNAc(b1-4)GlcNAc6S
Outline: as §1

GlcA(b1-6)Gal = target: GlcA(b1-6)Gal
Outline: as §1

[2] = target: GlcNAc(b1-2)[GlcNAc(b1-4)]Man(a1-3)[GlcNAc(b1-4)][GlcNAc(b1-2)[GlcNAc(b1-6)]Man(a1-6)]Man(b1-4)GlcNAc(b1-4)[Fuc(a1-6)]GlcNAc
Outline: as §1

[3] = target: GlcNAc(b1-3)Gal(b1-4)GlcNAc(b1-2)Man(a1-3)[GlcNAc(b1-3)Gal(b1-4)GlcNAc(b1-2)Man(a1-6)]Man(b1-4)GlcNAc(b1-4)GlcNAc
Outline: as §1

GlcNAc(b1-3)Man = target: GlcNAc(b1-3)Man
Outline: as §1

[4] = target: GlcNAc(b1-3)[GlcNAc(b1-4)][GlcNAc(b1-6)]GlcNAc
Outline: as §1

Man(a1-2)Man(a1-3)Man = target: Man(a1-2)Man(a1-3)Man
Outline: as §1

[5] = target: Man(a1-3)[Man(a1-6)]Man(a1-6)[Man(a1-2)Man(a1-3)]Man(b1-4)GlcNAc(b1-4)GlcNAc
Outline: as §1

[6] = target: Neu5Ac(a2-3)Gal(b1-3)[Fuc(a1-4)]GlcNAc
Outline: as §1

[7] = target: Neu5Ac(a2-3)Gal(b1-4)GlcNAc(b1-2)Man(a1-3)[Neu5Ac(a2-3)Gal(b1-4)GlcNAc(b1-2)Man(a1-6)]Man(b1-4)GlcNAc(b1-4)GlcNAc
Outline: as §1

[8] = target: Neu5Ac(a2-3)Gal(b1-4)GlcNAc(b1-2)[Neu5Ac(a2-3)Gal(b1-4)GlcNAc(b1-4)]Man(a1-3)[GlcNAc(b1-4)][Neu5Ac(a2-3)Gal(b1-4)GlcNAc(b1-4)Man(a1-6)]Man(b1-4)GlcNAc(b1-4)GlcNAc
Outline: as §1

[9] = target: Neu5Ac(a2-3)Gal(b1-4)GlcNAc(b1-2)[Neu5Ac(a2-3)Gal(b1-4)GlcNAc(b1-6)]Man(a1-6)[Neu5Ac(a2-3)Gal(b1-4)GlcNAc(b1-2)Man(a1-3)]Man(b1-4)GlcNAc(b1-4)GlcNAc
Outline: as §1

[10] = target: Neu5Ac(a2-3)Gal(b1-4)GlcNAc(b1-3)Gal(b1-4)GlcNAc(b1-3)GalNAc
Outline: as §1

[11] = target: Neu5Ac(a2-3)Gal(b1-4)[Fuc(a1-3)]GlcNAc(b1-3)Gal
Outline: as §1

[12] = target: Neu5Ac(a2-3)Gal(b1-4)[Fuc(a1-3)]GlcNAc(b1-6)[Neu5Ac(a2-3)Gal(b1-3)]GalNAc
Outline: as §1

Neu5Ac(a2-3)GalNAc = target: Neu5Ac(a2-3)GalNAc
Outline: as §1

[13] = target: Neu5Ac(a2-3)[GalNAc(b1-4)]Gal(b1-4)Glc
Outline: as §1

[14] = target: Neu5Ac(a2-6)Gal(b1-4)GlcNAc(b1-2)Man(a1-3)Man(b1-4)GlcNAc(b1-4)GlcNAc
Outline: as §1

[15] = target: Neu5Ac(a2-6)Gal(b1-4)GlcNAc(b1-2)Man(a1-3)[Neu5Ac(a2-6)Gal(b1-4)GlcNAc(b1-2)Man(a1-6)]Man(b1-4)GlcNAc(b1-4)[Fuc(a1-6)]GlcNAc
Outline: as §1

[16] = target: Neu5Ac(a2-6)Gal(b1-4)GlcNAc(b1-2)Man(a1-6)[GlcNAc(b1-2)Man(a1-3)]Man(b1-4)GlcNAc(b1-4)GlcNAc
Outline: as §1

[17] = target: Neu5Ac(a2-6)Gal(b1-4)GlcNAc(b1-2)Man(a1-6)[Man(a1-3)]Man(b1-4)GlcNAc(b1-4)GlcNAc
Outline: as §1

[18] = target: Neu5Ac(a2-6)Gal(b1-4)GlcNAc(b1-2)[Neu5Ac(a2-6)Gal(b1-4)GlcNAc(b1-4)]Man(a1-3)[GlcNAc(b1-4)][Neu5Ac(a2-6)Gal(b1-4)GlcNAc(b1-2)[Neu5Ac(a2-6)Gal(b1-4)GlcNAc(b1-6)]Man(a1-6)]Man(b1-4)GlcNAc(b1-4)GlcNAc
Outline: as §1

[19] = target: Neu5Ac(a2-6)Gal(b1-4)GlcNAc(b1-2)[Neu5Ac(a2-6)Gal(b1-4)GlcNAc(b1-6)]Man(a1-6)[Neu5Ac(a2-6)Gal(b1-4)GlcNAc(b1-2)Man(a1-3)][GlcNAc(b1-4)]Man(b1-4)GlcNAc(b1-4)GlcNAc
Outline: as §1

[20] = target: Neu5Ac(a2-6)Gal(b1-4)GlcNAc(b1-3)Gal(b1-4)GlcNAc(b1-3)Gal(b1-4)GlcNAc(b1-2)Man(a1-3)[Neu5Ac(a2-6)Gal(b1-4)GlcNAc(b1-3)Gal(b1-4)GlcNAc(b1-3)Gal(b1-4)GlcNAc(b1-2)Man(a1-6)]GalNAc
Outline: as §1

Neu5Gc(a2-6)GalNAc = target: Neu5Gc(a2-6)GalNAc
Outline: as §1

B1: Ovorubin (Pomacea canaliculata), J7I2T6 (protein)
chain: MFVATSLLLAIATLVVRASPHNYLIMDIEPPKSVSERDILNLLSPLQVKHSFRVTGSTRLLIVIRLDAQSYEKLDEITVPGKVEVIPAVNMADTMERCGVSWPRVELTDDNVTLFESESTLTDVTKEQLKAMLIGYGEHMSGLLQAHRFEYYQAAGATPHRHFVFVNSVPDEIEVFGREGVDIWGGPGEFVVKPQYVTRI
Question: Which results are given for B1?
Answer: glycan array binding signal (z-score) (Gal6S(b1-4)Glc6S): 3.93; glycan array binding signal (z-score) [1]: -0.618; glycan array binding signal (z-score) (GalNAc(b1-4)GlcNAc6S): -0.066; glycan array binding signal (z-score) (GlcA(b1-6)Gal): -0.181; glycan array binding signal (z-score) [2]: -0.233; glycan array binding signal (z-score) [3]: -0.39; glycan array binding signal (z-score) (GlcNAc(b1-3)Man): -0.105; glycan array binding signal (z-score) [4]: 7.53; glycan array binding signal (z-score) (Man(a1-2)Man(a1-3)Man): 0.255; glycan array binding signal (z-score) [5]: -0.9; glycan array binding signal (z-score) [6]: -0.148; glycan array binding signal (z-score) [7]: -0.45; glycan array binding signal (z-score) [8]: -0.397; glycan array binding signal (z-score) [9]: 0.215; glycan array binding signal (z-score) [10]: 0.207; glycan array binding signal (z-score) [11]: -1.06; glycan array binding signal (z-score) [12]: -0.055; glycan array binding signal (z-score) (Neu5Ac(a2-3)GalNAc): 0.287; glycan array binding signal (z-score) [13]: -0.336; glycan array binding signal (z-score) [14]: 0.036; glycan array binding signal (z-score) [15]: -0.129; glycan array binding signal (z-score) [16]: -0.738; glycan array binding signal (z-score) [17]: -0.358; glycan array binding signal (z-score) [18]: 3.19; glycan array binding signal (z-score) [19]: -0.646; glycan array binding signal (z-score) [20]: 3.06; glycan array binding signal (z-score) (Neu5Gc(a2-6)GalNAc): 0.691
